Screening results as filed in PubChem.
JMJD2A Tudor inh: JMJD2A Tudor domain (human) inhibition | O75164 | actives 4.4% (n = 390,000) | AlphaScreen JMJD2A-Tudor / H3K4me3 peptide binding | AID 504339 | Potency, µM (series often up to 114 µM), most hits filed as inhibitors; further: nearly all actives have a fitted effect of over 50% in size
Target sequence (O75164 whole entry, looked up, the tested form may be a part): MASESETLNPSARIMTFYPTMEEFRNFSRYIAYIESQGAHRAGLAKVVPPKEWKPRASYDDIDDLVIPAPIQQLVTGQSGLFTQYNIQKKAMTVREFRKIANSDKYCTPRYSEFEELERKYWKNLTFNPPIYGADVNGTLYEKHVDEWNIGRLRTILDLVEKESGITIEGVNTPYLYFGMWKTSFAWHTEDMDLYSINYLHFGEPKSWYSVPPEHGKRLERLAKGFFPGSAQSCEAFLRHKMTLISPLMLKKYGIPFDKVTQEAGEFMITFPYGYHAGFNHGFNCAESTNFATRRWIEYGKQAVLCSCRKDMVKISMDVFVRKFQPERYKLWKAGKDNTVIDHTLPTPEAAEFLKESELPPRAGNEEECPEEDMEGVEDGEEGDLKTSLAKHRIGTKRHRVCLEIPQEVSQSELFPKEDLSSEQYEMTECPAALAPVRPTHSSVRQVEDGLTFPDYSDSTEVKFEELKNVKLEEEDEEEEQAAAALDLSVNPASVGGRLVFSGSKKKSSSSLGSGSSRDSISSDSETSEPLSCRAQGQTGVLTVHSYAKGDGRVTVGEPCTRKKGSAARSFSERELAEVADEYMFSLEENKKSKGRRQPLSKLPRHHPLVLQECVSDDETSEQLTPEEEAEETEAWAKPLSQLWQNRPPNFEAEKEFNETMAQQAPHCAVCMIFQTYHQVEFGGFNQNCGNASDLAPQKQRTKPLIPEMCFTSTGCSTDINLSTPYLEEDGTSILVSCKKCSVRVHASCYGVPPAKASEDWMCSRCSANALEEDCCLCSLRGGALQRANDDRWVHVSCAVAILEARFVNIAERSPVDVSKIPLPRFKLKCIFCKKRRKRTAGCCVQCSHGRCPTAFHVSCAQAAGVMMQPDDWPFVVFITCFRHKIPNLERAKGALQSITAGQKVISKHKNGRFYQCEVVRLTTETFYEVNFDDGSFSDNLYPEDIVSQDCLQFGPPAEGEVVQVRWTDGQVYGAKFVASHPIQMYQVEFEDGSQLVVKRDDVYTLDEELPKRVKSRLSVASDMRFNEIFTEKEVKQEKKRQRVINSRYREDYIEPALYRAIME
HP1b binding inh: inhibitors of HP1-beta chromodomain binding to methylated histone tails | AID 540317 | AlphaScreen HP1-beta / biotin-H3K9me3 peptide binding | Potency, µM (doses to about 114 µM), actives largely listed as inhibitors | P83916 | actives 0.56% (n = 390,000); further: nearly all actives have a fitted effect of over 70% in size
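HP1-beta protein (50 nM final) preincubated 30 min at room temperature with biotinylated H3(1-18)K9me3 peptide (50 nM) in PBS pH 7.4, 0.01% Tween-20, then compound added for 30 min. AlphaScreen streptavidin donor/nickel chelate acceptor beads (10 ug/mL final), 30 min dark, luminescence read.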
Six1-Eya2 inh: blocks human Six1 binding to Eya2 | actives 0.56% (n = 360,000) | AlphaScreen GST-Six1/His-Eya2 binding, biochemical; hits give low values | activity change, % (test concentration not listed); in the data active means activity change below about -65%; inconclusive means mostly about -30% to -63%
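Homogeneous AlphaScreen proximity assay pairing GST-Six1 with His-tagged Eya2 (added as 5X mix: 250 nM and 500 nM) in 50 mM Tris pH 8.0, 300 mM NaCl, 1 mM TCEP. Glutathione donor and nickel acceptor beads; 1 h, 37 °C, dark.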
CtBP-E1A inh: CtBP/E1A binding inhibition. actives 0.49% (n = 340,000). activity change, % (no concentration beside the values). AlphaScreen GST-E1A/His-CtBP binding, 1536-well; hits give low values; in the data active means activity change below about -65%; inconclusive means mostly about -30% to -63%
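Homogeneous bead-based format: GST-tagged E1A captured on glutathione donor beads, His-tagged CtBP on nickel acceptor beads; compounds precede bead addition by 2 h at 37 °C.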
BAZ2B inh: blocks human BAZ2B; Q9UIF8; AlphaScreen BAZ2B-H3K14Ac peptide displacement; Potency, µM (titrated, usually from 114 µM), most hits filed as inhibitors; actives 4.4% (n = 360,000); AID 504333; further: nearly all actives have a fitted effect of over 60% in size
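AlphaScreen displacement: compounds (up to 110uM) incubated 30 min at room temperature with a preformed 50 nM BAZ2B/50 nM biotinylated H3K14Ac peptide complex in PBS pH 7.4 with Tween-20. Donor and acceptor beads at 10 ug/mL final added, 20 min light-protected before reading.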
G9a block: inhibitors of human histone lysine methyltransferase G9a; G9a H3K9 monomethylation, AlphaScreen, 2 h; Q96KQ7; Potency, µM (titrated, usually from 102 µM), hits mostly inhibitors; actives 8.8% (n = 350,000); further: nearly all actives have a fitted effect of over 75% in size
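Enzyme 20 nM + cpd, 15 min RT; add b-H3K9 pep 500 nM / SAM 20 uM; 2 h RT; anti-H3K9me1 Ab 0.5 ug/mL + SA donor / anti-rabbit acceptor beads 20 ug/mL each, 10 min; AlphaScreen read.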
Numbers stand for hits; [ ] = remark or other dose. In the library only some 10% were active in any assay of this set; here they are far more common. Unless noted, the call rests on the fitted dose curve; in most records, active means well fitted inhibition curve with a large enough effect; inconclusive means small, poorly fitted or top-dose-only effect; inactive means no such curve, though single readings can be large or run the other way.

What do the screens show for `COc1cccc(CNC(=O)c2c[nH]n3c(=O)c(Cl)c(C)nc23)c1`?
JMJD2A Tudor inh: inactive; HP1b binding inh: inactive; Six1-Eya2 inh: -84; CtBP-E1A inh: -76; BAZ2B inh: inactive; G9a block: 45µM

How did COCCN(C(=O)CSc1nc2ccccc2s1)c1c(N)n(Cc2ccccc2)c(=O)[nH]c1=O do in these assays?
JMJD2A Tudor inh: inconclusive; HP1b binding inh: inactive; Six1-Eya2 inh: inactive; CtBP-E1A inh: inactive

Results for COc1ccc(-c2nc(C#N)c(N3CCC(C)CC3)o2)cc1 ?
JMJD2A Tudor inh: inconclusive; HP1b binding inh: inactive; Six1-Eya2 inh: inactive; CtBP-E1A inh: inactive; BAZ2B inh: 5µM; G9a block: 14µM

What do the screens show for `COCc1cc(=O)n2c(-c3ccccc3OC)n[nH]c2n1`?
JMJD2A Tudor inh: inactive; HP1b binding inh: inactive; Six1-Eya2 inh: inactive; CtBP-E1A inh: inactive; BAZ2B inh: inactive; G9a block: 3.2µM

Results for Nc1ccccc1Nc1cc(-c2ccccc2)nn1-c1ccccc1 ?
JMJD2A Tudor inh: 32µM; HP1b binding inh: inconclusive; Six1-Eya2 inh: inconclusive; CtBP-E1A inh: inactive; BAZ2B inh: 35µM; G9a block: 32µM

What do the screens show for `COc1ccc(-c2cn3cccnc3n2)cc1NC(=O)c1ccccc1C(F)(F)F`?
JMJD2A Tudor inh: inactive; HP1b binding inh: inactive; BAZ2B inh: inactive; G9a block: inactive

What do the screens show for `O=C(NC(=S)Nc1ccccc1C(=O)O)c1ccc2ccccc2c1`?
JMJD2A Tudor inh: inactive; HP1b binding inh: inactive; Six1-Eya2 inh: inactive; CtBP-E1A inh: inactive; BAZ2B inh: inactive; G9a block: 28µM

What do the screens show for `COC(=O)c1cc(NC(=O)c2nccnc2C(=O)O)cc(C(=O)OC)c1`?
JMJD2A Tudor inh: 56µM; HP1b binding inh: inactive; Six1-Eya2 inh: inactive; CtBP-E1A inh: inactive; BAZ2B inh: inactive; G9a block: 45µM

What do the screens show for `O=C(CSc1nnc(NC(=O)c2ccccc2C(=O)O)s1)Nc1ccccc1Cl`?
JMJD2A Tudor inh: inactive[11.4 µM]; HP1b binding inh: inactive; Six1-Eya2 inh: inactive; BAZ2B inh: inactive; G9a block: inconclusive

What do the screens show for `COc1ccccc1CNS(=O)(=O)c1c(C(=O)N2CCCCC2)c(C)n(C)c1C`?
JMJD2A Tudor inh: inactive; HP1b binding inh: inactive; Six1-Eya2 inh: inactive; CtBP-E1A inh: inactive; BAZ2B inh: inactive; G9a block: inactive

How did O=C(C1CCCN(c2ncccn2)C1)N1CCc2ccccc21 (stereo not given) do in these assays?
JMJD2A Tudor inh: inactive; HP1b binding inh: inactive; Six1-Eya2 inh: inactive; CtBP-E1A inh: inactive; BAZ2B inh: inactive; G9a block: inactive

Results for Cc1cccc(NC(=O)COC(=O)CN2C(=O)C3CCCCC3C2=O)c1C (stereo not given) ?
Six1-Eya2 inh: inactive; CtBP-E1A inh: inactive

What do the screens show for `CCCCCCCN(c1ccccc1)[C@@H]1C[C@H]2CCCC(=O)N3CC[C@@H](C1)[C@@H]23`?
JMJD2A Tudor inh: 45µM; HP1b binding inh: inactive; Six1-Eya2 inh: inactive; CtBP-E1A inh: inactive

How did COc1cc(/C=C2/C(=N)N3C(=NC2=O)SN=C3S(C)(=O)=O)ccc1OS(=O)(=O)c1ccccc1 do in these assays?
BAZ2B inh: 50µM; G9a block: 25µM

How did Cc1cc(C)cc(OCC(=O)OCCN2C(=O)c3ccccc3C2=O)c1 do in these assays?
JMJD2A Tudor inh: inactive; HP1b binding inh: inactive; Six1-Eya2 inh: inactive; CtBP-E1A inh: inactive; BAZ2B inh: inactive; G9a block: 56µM

How did COC(=O)c1ccc(C2/C(=C(\O)c3ccc4c(c3)OCCO4)C(=O)C(=O)N2CCCN2CCOCC2)cc1 (stereo not given) do in these assays?
JMJD2A Tudor inh: inactive; HP1b binding inh: inactive; Six1-Eya2 inh: inactive; CtBP-E1A inh: inactive; BAZ2B inh: inactive; G9a block: inconclusive

Results for COc1cc(OC)c(OC)cc1/C=N/NC(=O)c1cccc(S(=O)(=O)N2CCOCC2)c1 ?
JMJD2A Tudor inh: inactive; HP1b binding inh: inactive; Six1-Eya2 inh: inactive; CtBP-E1A inh: inactive; BAZ2B inh: inactive; G9a block: inconclusive

How did CCCCC1CN2CCc3c([nH]c4ccccc34)C2(C)C1 (stereo not given) do in these assays?
JMJD2A Tudor inh: inactive; HP1b binding inh: inactive; Six1-Eya2 inh: inactive; CtBP-E1A inh: inactive; BAZ2B inh: inconclusive; G9a block: 79.4µM
